Measurements from PubChem BioAssay (NCI).
The panel holds about 83,000 compounds, 20% with a hit somewhere; the sample as a whole holds those more often.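 The endpoint reported here, percent growth, reads 100 for growth as untreated, 0 for no net growth and -100 for all cells dead.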 Activity calls are given as the source filed them. Rule for the calls: active = growth percent below 10; inactive = the rest.

Key:
Test in all cases: NCI-60 one-dose screen, 48 h (100 = growth as untreated, 0 = no growth, -100 = all killed)
Conditions in all cases: 10 µM unless noted
[1] = test system: T-47D breast
[2] = test system: BT-549 breast
[3] = test system: MDA-MB-435 melanoma
[4] = test system: SW-620 colon
[5] = test system: MCF7 breast
[6] = test system: HCT-116 colon
[7] = test system: KM12 colon
[8] = test system: HCC-2998 colon

Measured: growth

COc1ccc2c(c1)C(=O)/C(=C/c1ccccn1)CC2
inactive: [1] 54.2% | [2] 96.4% | [3] 57.4% | [4] 57.5% | [5] 15.1% | [6] 26.3%
active: [7] -10%

Cc1cc(C)nc(SC2=C(Nc3cccc(Cl)c3)C(=O)N(Cc3ccccc3)C2=O)n1
inactive: [1] 22.2% [30 µM] | [2] 65.5% [30 µM] | [3] 61.4% [30 µM] | [4] 72% [30 µM] | [5] 49.8% [30 µM] | [6] 43.5% [30 µM] | [7] 83.7% [30 µM]

O=C1NC(=O)C(c2ccc(Cl)cc2Cl)N1 (configuration not stated)
inactive: [1] 111% | [2] 122% | [3] 113% | [4] 106% | [5] 101% | [6] 103% | [7] 104%

CCOc1ccc(-n2nc(C(=O)Nc3cc(OC)c(OC)c(OC)c3)nc2-c2cc(OC)c(OC)c(OC)c2)cc1
inactive: [1] 51.4% | [2] 91.4% | [3] 79.6% | [4] 95.5% | [5] 83.2% | [6] 75.8% | [7] 81.8%

O=C1/C(=C/c2ccccc2O)N=C2SCCCN12
inactive: [1] 84.5% | [2] 98% | [3] 96.6% | [4] 89.3% | [5] 92.2% | [6] 95.5% | [7] 90.2%

CC/C=C\C[C@H](O)C/C=C1/C(=O)C=C[C@@]1(C)C/C=C\CCCC(=O)OC
inactive: [1] 98.2% | [2] 104% | [3] 106% | [4] 114% | [5] 92.8% | [6] 94% | [7] 102%

COc1ccccc1Nc1nc(-c2cc3cccc(C(F)(F)F)c3oc2=O)cs1
active: [3] -44.8% | [6] 2.41% | [7] 3.87%
inactive: [1] 68.9% | [2] 41.9% | [4] 24% | [5] 15.7%

COc1ccc(CN2c3ccccc3Sc3ccccc32)c(C(F)(F)F)c1
inactive: [1] 25.9% | [2] 53.5% | [4] 25.8% | [5] 24.5% | [7] 20%
active: [3] -33.6% | [6] 7.74%

COc1ccc(CN2c3ccccc3Oc3ccccc32)cc1F
inactive: [1] 58.1% | [2] 70.1% | [4] 33.6% | [5] 42.7% | [6] 31.1% | [7] 40.7%
active: [3] -0.932%

O=C1c2cccc3cccc(c23)C(=O)N1CCCCN1CCN(CCCCOc2ccc(-c3nc4ccc(N5CCOCC5)cc4[nH]3)cc2)CC1
inactive: [1] 77.2% | [2] 91.7% | [3] 88.3% | [4] 95.1% | [5] 74.1% | [6] 69.1% | [7] 92.1%

Cc1ccc(O)c(N2C(=NCc3ccco3)NS(=O)(=O)c3cnccc32)c1
inactive: [1] 110% | [2] 101% | [3] 91.8% | [4] 111% | [5] 101% | [6] 99% | [7] 112%

O=C(Nc1ccccc1Cl)c1ccc(NC2=C(Cl)C(=O)N(C3CCCCC3)C2=O)cc1
inactive: [1] 38.7% [30 µM] | [2] 60.5% [30 µM] | [3] 49.6% [30 µM] | [4] 56.7% [30 µM] | [5] 34.7% [30 µM] | [6] 111% [30 µM] | [7] 64.9% [30 µM]

COc1ccc(NC2=C(Sc3nc(C)cc(C)n3)C(=O)N(Cc3ccccc3)C2=O)cc1Cl
inactive: [1] 41.9% [30 µM] | [2] 65.4% [30 µM] | [3] 86.6% [30 µM] | [4] 88.7% [30 µM] | [5] 48.4% [30 µM] | [6] 76.9% [30 µM] | [7] 99.2% [30 µM]

COc1cc2c(cc1O)CC[C@@H]1[C@@H]2CC[C@]2(C)[C@@H](NCCN(C)C)CC[C@@H]12
active: [1] -64.5% | [2] -84.3% | [3] -78.9% | [4] -80.4% | [5] -75.8% | [6] -90.6% | [7] -82.4%

CC1=CC(C)(C)Nc2ccc(Cc3ccc4c(c3)C(C)=CC(C)(C)N4)cc21
inactive: [1] 76.2% | [2] 80.1% | [3] 120% | [4] 130% | [5] 84.2% | [6] 83.5% | [7] 105%

COc1ccc2c(c1)CC/C(=C\c1cncc(Br)c1)C2=O
inactive: [1] 66.1% | [2] 95.7% | [3] 82.7% | [4] 42.6% | [5] 39.3% | [6] 65.8% | [7] 63.7%

NC(=NCCCC1(c2ccccc2)CCCC1)Nc1ccc(Cl)cc1
inactive: [2] 86.8% | [3] 10.9% | [5] 12.4% | [7] 15.2%
active: [1] 3.02% | [4] -32.9% | [6] 0.509%

CCOc1ccc(C(C)=O)cc1NC(=O)c1cccc(-c2nnn(CC)n2)c1
active: [3] -47.6%
inactive: [1] 29.6% | [2] 58.5% | [4] 31.2% | [5] 32.5% | [6] 19.3% | [7] 23.8%

CCC#CC[C@H](O)C/C=C1/C(=O)C=C[C@@H]1C/C=C\CCCC(=O)OC
inactive: [5] 15.1%
active: [1] 5.68% | [2] -0.591% | [3] 1.89% | [4] -12.5% | [6] -49.7% | [7] -49%

CCCCC[C@H]1C/C=C2/C(=O)C=C[C@@H]2C/C=C\CCCC(=O)O1
active: [1] -2.9% | [2] -11.2% | [3] -26.7% | [4] 0.0064% | [5] 0.464% | [6] -67.6% | [7] -83.6%

CC(=O)OC[C@H]1O[C@H](OC(C)=O)[C@H](NC(=O)/C=C/CCl)[C@@H](OC(C)=O)[C@@H]1OC(C)=O
inactive: [1] 69.1% | [2] 85.9% | [3] 80.4% | [4] 26% | [5] 79.3% | [6] 60.4% | [7] 80.5%

C=C1C(=O)O[C@H]2[C@H]1CC/C(C=Nc1ccc(C(F)(F)F)cc1N)=C\CC[C@@]1(C)O[C@@H]21
inactive: [1] 14.8% | [2] 16.3% | [5] 10.7% | [7] 20.3%
active: [3] 0.426% | [4] -32% | [6] -77.1%

Cc1cc(C)nc(SC2=C(Nc3ccc(O)cc3)C(=O)N(Cc3ccccc3)C2=O)n1
inactive: [1] 45% [40 µM] | [2] 63.9% [40 µM] | [3] 80.1% [40 µM] | [4] 113% [40 µM] | [5] 77.1% [40 µM] | [6] 95.4% [40 µM] | [7] 103% [40 µM]

CCOC(=O)c1sc(Nc2ccc(Cl)cc2)nc1C
inactive: [3] 23.1% | [4] 28.2% | [5] 13%
active: [1] 6.67% | [2] -4.09% | [6] 5.31% | [7] -1.62%

CN1CCN(c2ccc3nc(-c4ccc(OCCCCN5CCN(CCCCN6C(=O)c7cccc8cccc(c78)C6=O)CC5)cc4)[nH]c3c2)CC1
inactive: [1] 36.1% | [2] 47% | [3] 65.9% | [4] 84.2% | [5] 68.5% | [6] 45.9% | [7] 86.8%

CCOc1nc(-c2ccccc2)cc2c(O)c(C(=O)O)[nH]c(=O)c12
inactive: [1] 97.9% | [2] 108% | [3] 109% | [4] 114% | [5] 103% | [6] 105% | [7] 93.4%

COc1cc2c(cc1O)CC[C@@H]1[C@@H]2CC[C@]2(C)[C@@H](OCCN(C)C)CC[C@@H]12
inactive: [1] 58.3% | [2] 43.5% | [4] 13.1% | [5] 37.1% | [7] 24.2%
active: [3] -56.8% | [6] 7.27%

C#CCOc1ccc2ncnc(N3CCC(NC(=O)CCl)CC3)c2c1
inactive: [1] 71% [8.25 µM] | [2] 64.2% [8.25 µM] | [3] 68.1% [8.25 µM] | [4] 55.8% [8.25 µM] | [6] 56.5% [8.25 µM] | [8] 107% [8.25 µM] | [7] 96.5% [8.25 µM]

O=C1NC(=Nc2ccc(O)cc2)S/C1=C\c1cccc(Cl)c1
active: [3] 2.14%
inactive: [1] 76% | [2] 64.9% | [4] 30.7% | [6] 24.2% | [8] 83.8% | [7] 21.9%

CCCCCCCCCCCCC[N+](C)(C)Cc1ccccc1
active: [2] -72.9% | [3] -73.6% | [4] -37.6% | [6] -89.9% | [8] -80.5% | [7] -93.6%
inactive: [1] 15.1%

C=C1C(=O)O[C@H]2[C@H]1CC/C(COC(=O)NCc1ccc(OC)c(OC)c1)=C\CC[C@@]1(C)O[C@@H]21
inactive: [1] 30.2% | [2] 75.2% | [3] 54.8% | [4] 14.1% | [5] 34.5% | [7] 90.9%
active: [6] 7.17%
